# The supplement of paper PMC8728848
# Only a selection was taken, and the strongest signals are over-represented in it overall.
# B1: PfulAvr4 (Pseudocercospora fuligena) (protein)
# chain: HHHHHHDYKDDDDKTYVQDKTPAFVCPAADIKTTKCLGPKDCLYPSPKTCNGYIQCSPADDSYLTGIIHEMPCPSGLLWNDNKKWCDWPENTTCGLVKSAGATEVDATKQGPTPGKYHG
# How the values were obtained:
# Assay in all cases: glycan array binding signal (z-score within array); higher = stronger binding
# Settings in all cases: glycan notation: IUPAC condensed, linker removed
# [1] = biological target: Fuc(a1-2)Gal(b1-3)GalNAc(b1-3)Gal
# In short: (§1)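 From the Consortium for Functional Glycomics database, 3228 arrays were curated, keeping only those whose protein sequence was available. Binding is given as a within-array Z-score averaged across arrays sharing a protein sequence and across linkers. Negative Z-scores can be read as non-binding.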
# [2] = biological target: Fuc(a1-2)Gal(b1-3)[Fuc(a1-4)]GlcNAc(b1-2)Man(a1-3)[Fuc(a1-2)Gal(b1-3)[Fuc(a1-4)]GlcNAc(b1-2)Man(a1-3)]Man(b1-4)GlcNAc(b1-4)GlcNAc
# In short: as §1
# [3] = biological target: Fuc(a1-2)Gal(b1-3)[Fuc(a1-4)]GlcNAc(b1-3)[Gal(b1-4)GlcNAc(b1-6)]Gal(b1-4)Glc
# In short: as §1
# [4] = biological target: Fuc(a1-2)Gal(b1-4)GlcNAc(b1-3)[Fuc(a1-3)[Gal(b1-4)]GlcNAc(b1-6)]Gal(b1-4)Glc
# In short: as §1
# [5] = biological target: Fuc(a1-2)Gal(b1-4)[Fuc(a1-3)]GlcNAc
# In short: as §1
# [6] = biological target: Fuc(a1-2)Gal(b1-4)[Fuc(a1-3)]GlcNAc(b1-2)[Fuc(a1-2)Gal(b1-4)[Fuc(a1-3)]GlcNAc(b1-4)]Man(a1-3)[Fuc(a1-2)Gal(b1-4)[Fuc(a1-3)]GlcNAc(b1-2)Man(a1-6)]Man(b1-4)GlcNAc(b1-4)GlcNAc
# In short: as §1
# [7] = biological target: Fuc(a1-2)[Gal(a1-3)]Gal(b1-3)GlcNAc(b1-2)Man(a1-3)[Fuc(a1-2)[Gal(a1-3)]Gal(b1-3)GlcNAc(b1-2)Man(a1-6)]Man(b1-4)GlcNAc(b1-4)GlcNAc
# In short: as §1
# [8] = biological target: Fuc(a1-2)[Gal(a1-3)]Gal(b1-4)GlcNAc(b1-6)GalNAc
# In short: as §1
# [9] = biological target: Fuc(a1-2)[GalNAc(a1-3)]Gal
# In short: as §1
# [10] = biological target: Fuc(a1-2)[GalNAc(a1-3)]Gal(b1-3)GalNAc(a1-3)[Fuc(a1-2)]Gal(b1-4)GlcNAc
# In short: as §1
# [11] = biological target: Fuc(a1-2)[GalNAc(a1-3)]Gal(b1-3)GlcNAc(b1-3)GalNAc
# In short: as §1
# [12] = biological target: Fuc(a1-2)[GalNAc(a1-3)]Gal(b1-4)GlcNAc
# In short: as §1
# [13] = biological target: Fuc(a1-2)[GalNAc(a1-3)]Gal(b1-4)GlcNAc(b1-3)[Fuc(a1-2)[GalNAc(a1-3)]Gal(b1-4)GlcNAc(b1-6)]GalNAc
# In short: as §1
# [14] = biological target: Fuc(a1-2)[GalNAc(a1-3)]Gal(b1-4)GlcNAc(b1-6)GalNAc
# In short: as §1
# [15] = biological target: Fuc(a1-2)[GalNAc(a1-4)]Gal(b1-4)GlcNAc
# In short: as §1
# Gal(a1-3)Gal(b1-4)GlcNAc = biological target: Gal(a1-3)Gal(b1-4)GlcNAc
# In short: as §1
# Gal(b1-2)Gal = biological target: Gal(b1-2)Gal
# In short: as §1
# [16] = biological target: Gal(b1-3)GalNAc(b1-3)Gal(a1-4)Gal(b1-4)Glc
# In short: as §1
# [17] = biological target: Gal(b1-3)GlcNAc(b1-2)Man(a1-3)[GlcNAc(b1-4)][Gal(b1-3)GlcNAc(b1-2)Man(a1-6)]Man(b1-4)GlcNAc(b1-4)GlcNAc
# In short: as §1
# [18] = biological target: Gal(b1-3)GlcNAc(b1-3)GalNAc
# In short: as §1
# [19] = biological target: Gal(b1-3)[Fuc(a1-4)]GlcNAc(b1-2)Man(a1-3)[Gal(b1-3)[Fuc(a1-4)]GlcNAc(b1-2)Man(a1-6)]Man(b1-4)GlcNAc(b1-4)[Fuc(a1-6)]GlcNAc
# In short: as §1
# [20] = biological target: Gal(b1-3)[Neu5Ac(a2-6)]GalNAc
# In short: as §1
# [21] = biological target: Gal(b1-4)GalNAc(b1-3)[Fuc(a1-2)]Gal(b1-4)GlcNAc
# In short: as §1
# [22] = biological target: Gal(b1-4)GlcNAc(b1-2)Man(a1-3)[Man(a1-6)]Man(b1-4)GlcNAc(b1-4)GlcNAc
# In short: as §1
# [23] = biological target: Gal(b1-4)GlcNAc(b1-2)Man(a1-6)[GlcNAc(b1-2)Man(a1-3)]Man(b1-4)GlcNAc(b1-4)GlcNAc
# In short: as §1
# [24] = biological target: Gal(b1-4)GlcNAc(b1-3)Gal(b1-3)GlcNAc
# In short: as §1
# [25] = biological target: Gal(b1-4)GlcNAc(b1-3)Gal(b1-4)GlcNAc(b1-2)[Gal(b1-4)GlcNAc(b1-3)Gal(b1-4)GlcNAc(b1-6)]Man(a1-6)[Gal(b1-4)GlcNAc(b1-3)Gal(b1-4)GlcNAc(b1-2)Man(a1-3)]Man(b1-4)GlcNAc(b1-4)GlcNAc
# In short: as §1
# [26] = biological target: Gal(b1-4)GlcNAc(b1-3)Gal(b1-4)GlcNAc(b1-2)[Gal(b1-4)GlcNAc(b1-3)Gal(b1-4)GlcNAc(b1-6)]Man(a1-6)[Gal(b1-4)GlcNAc(b1-3)Gal(b1-4)GlcNAc(b1-2)Man(a1-3)]Man(b1-4)GlcNAc(b1-4)[Fuc(a1-6)]GlcNAc
# In short: as §1
# [27] = biological target: Gal(b1-4)GlcNAc(b1-3)Gal(b1-4)GlcNAc(b1-3)Gal(b1-4)GlcNAc(b1-3)Gal(b1-4)GlcNAc(b1-3)Gal(b1-4)GlcNAc(b1-2)Man(a1-3)[Gal(b1-4)GlcNAc(b1-3)Gal(b1-4)GlcNAc(b1-3)Gal(b1-4)GlcNAc(b1-3)Gal(b1-4)GlcNAc(b1-3)Gal(b1-4)GlcNAc(b1-2)Man(a1-6)]Man(b1-4)GlcNAc(b1-4)[Fuc(a1-6)]GlcNAc
# In short: as §1
binder,measurement,setting,value
B1,glycan array binding signal (z-score),[1],-0.098
same,glycan array binding signal (z-score),[2],1.42
same,glycan array binding signal (z-score),[3],-0.112
same,glycan array binding signal (z-score),[4],-0.102
same,glycan array binding signal (z-score),[5],-0.091
same,glycan array binding signal (z-score),[6],0.683
same,glycan array binding signal (z-score),[7],-0.05
same,glycan array binding signal (z-score),[8],-0.112
same,glycan array binding signal (z-score),[9],-0.132
same,glycan array binding signal (z-score),[10],1.31
same,glycan array binding signal (z-score),[11],-0.06
same,glycan array binding signal (z-score),[12],-0.151
same,glycan array binding signal (z-score),[13],-0.133
same,glycan array binding signal (z-score),[14],-0.129
same,glycan array binding signal (z-score),[15],-0.135
same,glycan array binding signal (z-score),Gal(a1-3)Gal(b1-4)GlcNAc,-0.07
same,glycan array binding signal (z-score),Gal(b1-2)Gal,-0.01
same,glycan array binding signal (z-score),[16],-0.044
same,glycan array binding signal (z-score),[17],0.682
same,glycan array binding signal (z-score),[18],-0.105
same,glycan array binding signal (z-score),[19],0.612
same,glycan array binding signal (z-score),[20],0.215
same,glycan array binding signal (z-score),[21],-0.141
same,glycan array binding signal (z-score),[22],1.71
same,glycan array binding signal (z-score),[23],-0.136
same,glycan array binding signal (z-score),[24],-0.04
same,glycan array binding signal (z-score),[25],1.38
same,glycan array binding signal (z-score),[26],-0.13
same,glycan array binding signal (z-score),[27],0.048
